Measurements as given in PubChem BioAssay (NCI).
Compounds without any hit were thinned out: in the full panel of roughly 79,000, 15% have a hit. Active and inactive are the calls of the source. Rule as the data show it: active = growth inhibition above about 70%; inactive = the rest.

Test: NCI Yeast Anticancer Drug Screen. Data for the mlh1 rad18 strain (AID 175)
Conditions: S. cerevisiae mlh1 rad18 strain growth inhibition; at 50.0 µM; active compounds read high
Method: Growth inhibition of yeast strains with defined genetic alterations is measured as a screen for potential anti-cancer activity. Selected strains with alterations in DNA damage repair or cell cycle control were exposed to compounds and growth inhibition was measured relative to vehicle treated controls. The strain used in this assay is mlh1 rad18

SMILES	growth inhibition
CCOc1ccc2c(c1)c(C)cc(C)[n+]2CC	-3.4% (inactive)
O=C(OCc1ccccc1)n1nnc2ccccc21	2.45% (inactive)
O=C(O)Cc1ccccn1	-2.25% (inactive)
COc1ccc(C(=O)/C(=N/Nc2ccccc2)c2ccc(OC)cc2)cc1	30.8% (inactive)
CCC(=O)Oc1c(C)cc(O)c2ccccc12	27.7% (inactive)
CCNc1ncnc2[nH]ncc12	-5.3% (inactive)
OCc1cccnc1	5.75% (inactive)
C/C=C/C1OCC(CC)C(CCC)O1 (stereo not given)	-1.15% (inactive)
Nc1ccn(C2OC(CO)C(O)C2F)c(=O)n1 (stereo not given)	-6.95% (inactive)
O=S1(=O)c2ccccc2Oc2ccccc21	-14.6% (inactive)
NNc1ncnc2c1ncn2C1OC(CO)C(O)C1O (stereo not given)	-15.2% (inactive)
Cc1ccc(C)c(CN(C)C)c1O	22.9% (inactive)
O=c1n(CC2CO2)c(=O)n(CC2CO2)n1CC1CO1 (stereo not given)	-8.8% (inactive)
OC(CCN1CCCCC1)(c1ccccc1)c1ccccc1	-18.4% (inactive)
Nc1nc(Cl)cc(Cl)n1	3.25% (inactive)
CCCCCCCCCCCCCCCCCC(=O)NCCNC(=O)CCCCCCCCCCCCCCCCC	-4.25% (inactive)
CC(=O)C[n+]1ccc(C)cc1Sc1ccccc1C	33.8% (inactive)
CCCCNc1ccc(-c2ccc(NCCCC)cc2)cc1	59.5% (inactive)
C[n+]1c(/C=C\C=C\N2CCCCC2)sc2ccccc21	27.9% (inactive)
CCOc1ccc(C(=O)NCC(C)C)cc1	-13.7% (inactive)

SMILES	growth inhibition
C=C1SC(=Nc2c(C)cccc2C)N(c2nc(Cl)nc(Cl)n2)C12CCCCC2	14.1% (inactive)
O=c1nc(Nc2cccc(Cl)c2)oc2cc(Cl)oc(=O)c12	42.6% (inactive)
CCCCCCCCCCCCCCCCCCSC(=N)N	27.9% (inactive)
CC(=O)OCC1CCC(COC(C)=O)CC1 (stereo not given)	-3.9% (inactive)
Oc1ccc(N=Cc2ccc(OCc3ccccc3)cc2)cc1	-4.1% (inactive)
NNC(=O)N/N=C1\C(=O)N(c2nccs2)C(=O)C(=O)C1c1nc2ccccc2s1 (stereo not given)	-19.4% (inactive)
N#C/C(=C\c1ccc(C#N)cc1)C(=O)c1ccccc1	18.9% (inactive)
Nc1cc(F)ccc1[N+](=O)[O-]	-5% (inactive)
CC(=O)NC(O)C(Cl)Cl (stereo not given)	-14.2% (inactive)
CCOC(=O)N[C@H]1CCc2cc(OC)c(OC)c(OC)c2-c2ccc(SC)c(=O)cc21	-1.55% (inactive)
Nc1ccc2c(c1)Cc1cc(N)c(N)cc1-2	5.8% (inactive)
CCCc1cccc(CCC)c1NC(=O)Nc1cc(Cl)cc(Cl)c1	23.6% (inactive)
CCC1CCC(C)NC1 (stereo not given)	21.8% (inactive)
C/C(=N\Nc1ccc([N+](=O)[O-])cc1[N+](=O)[O-])c1ccc(Br)cc1	3.05% (inactive)
Oc1cc(O)c2c(c1)O[C@H](c1ccc(O)c(O)c1)[C@@H](O)C2	-18.1% (inactive)
N#Cc1ccc(OC(=O)Nc2cc(Cl)cc(Cl)c2)cc1	-3.55% (inactive)
Nc1ccc2ccccc2c1-c1c(N)ccc2ccccc12	-2.65% (inactive)
OCCNc1ccccc1	9.7% (inactive)
Cc1ccc2nc(N)nnc2c1	-3.15% (inactive)
NC(=S)N/N=C/c1ccc(OC(=O)COc2ccccc2)cn1	9.9% (inactive)
